Inconclusive results are not listed. Unmarked numbers belong to inactive results. Calls come from the whole dose curve; as a rule, active = well fitted activation curve with a large enough effect in the repeat runs; inconclusive = weak or mixed curves; inactive = no such curve, though single readings can be large or run the other way.
biological target: Nuclear receptor subfamily 1 group I member 2 (Rattus norvegicus) (UniProt Q9R1A7); experiment: Rat pregnane X receptor (rPXR) activation by small molecules, qHTS assay (AID 1346983); conditions: rPXR luciferase reporter cells, One-Glo luminescence, 24 h; max activation: stronger effect = higher value; note: nearly all actives have a fitted effect of over 20% in size
Description: National Center for Advancing Translational Sciences [NCATS] NIH Chemical Genomics Center [NCGC] U.S. Environmental Protection Agency [EPA] National Institutes of Environmental Health Sciences [NIEHS] National Toxicology Program [NTP] Assay overview: The Pregnane X receptor (PXR), a ligand activated nuclear receptor plays a critical role in the regulation of genes involved in drug metabolism and transporters. PXR binds xenobiotics and when compounds interact with PXR produces enhanced expression of CYP3A genes. In humans PXR activation and CYP3A4 induction can be problematic due to their interactions with co-medicated drugs and decrease their efficacy or increase their own metabolism. However, there are known species-specific differences with regard to PXR activation that should be taken into account when animal PXR data are extrapolated to humans. A cell based rat PXR (rPXR) assay (developed by Puracyp, Inc., CA) was used to assess the activation of rPXR.
Assay Protocol Summary: rPXR cells were dispensed at 2,000 per well in 5uL of assay medium into white, solid-bottom 1536-well plates using a Multidrop Combi dispenser (Thermo Scientific). The assay plates were incubated at 37 C for 5hr before transferring 23 nL of test compounds dissolved in DMSO and positive control via Pintool station (Wako). The assay plates were incubated at 37 C for 24 hr. Then 5ul One-Glo assay reagent (Promega) was added to each plate by a Flying Reagent Dispenser (FRD, Aurora Discovery) and following 30 min incubation at room temperature, luciferase activity was quantified on a ViewLux plate reader (Perkin Elmer).
% is set by controls: 0 for no effect and ±100 for the full control effect.

Chain of Nuclear receptor subfamily 1 group I member 2 (Rattus norvegicus) (Q9R1A7 whole entry, looked up): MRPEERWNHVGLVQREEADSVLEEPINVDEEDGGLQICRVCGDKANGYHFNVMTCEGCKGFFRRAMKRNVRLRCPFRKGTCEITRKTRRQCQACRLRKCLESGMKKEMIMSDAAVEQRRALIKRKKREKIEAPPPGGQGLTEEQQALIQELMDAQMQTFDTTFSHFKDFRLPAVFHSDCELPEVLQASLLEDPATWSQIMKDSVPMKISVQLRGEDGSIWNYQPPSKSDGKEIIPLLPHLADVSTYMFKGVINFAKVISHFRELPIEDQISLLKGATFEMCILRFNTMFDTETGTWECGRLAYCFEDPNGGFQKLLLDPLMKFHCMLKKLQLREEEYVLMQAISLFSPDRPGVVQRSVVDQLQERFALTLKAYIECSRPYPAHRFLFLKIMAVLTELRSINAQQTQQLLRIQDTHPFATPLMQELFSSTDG

Row | Compound | max activation [%]
1 | CCNCC(O)c1cccc(O)c1 (stereo not given) | 1.03
2 | CNc1ccc(C(=O)CC(O)CCC(C)C2OC(=O)CC(O)CC(=O)CC(O)CC(O)CC(O)CC(O)CC3(O)CC(O)C(C(=O)OC)C(CC(O[C@@H]4O[C@H](C)[C@@H](O)[C@H](N)[C@@H]4O)/C=C/C=C/C=C/C=C/C=C/C=C/C=C/C2C)O3)cc1 (stereo not given in full) | -1.47
3 | CCC(=O)O[C@]1(c2ccccc2)CCN(C)C[C@H]1C | -0.104
4 | Clc1ccc2c(c1)C(c1ccccc1)=NCc1nncn1-2 | -10.5
5 | O=C(C[C@@H]1NCCC[C@H]1O)Cn1cnc2cc(Br)c(Cl)cc2c1=O | 5.28
6 | CCCCC[C@@H](O)C1C(=O)OC(C)[C@H](O)/C=C/C=C/C=C/C=C/C=C(\C)C(O)C(O)C(O)C[C@H](O)C[C@H](O)C[C@H](O)C[C@H](O)C[C@@H]1O (stereo not given in full) | 0.909
7 | CN1[C@H]2CC[C@@H]1[C@@H](C(=O)O)[C@@H](OC(=O)c1ccccc1)C2 | -2.75
8 | Oc1cc[c]([Hg][Cl])cc1 | -21.4
9 | Cc1nnc2n1-c1ccc(Cl)cc1C(c1ccccc1)=NC2 | -0.769
10 | CNC(=O)OCC[N+](C)(C)C | 0.49
11 | O=C1Nc2ccc(Cl)cc2C(c2ccccc2Cl)=NC1O (stereo not given) | -2.09
12 | CCCN1CCC[C@H](c2cccc(O)c2)C1 | -2.62
13 | CC(=O)O[C@H]1C[C@H](O[C@H]2[C@@H](O)C[C@H](O[C@H]3[C@@H](O)C[C@H](O[C@H]4CC[C@@]5(C)[C@H](CC[C@@H]6[C@@H]5C[C@@H](O)[C@]5(C)[C@@H](C7=CC(=O)OC7)CC[C@]65O)C4)O[C@@H]3C)O[C@@H]2C)O[C@H](C)[C@H]1O[C@@H]1O[C@H](CO)[C@@H](O)[C@H](O)[C@H]1O | 4.17
14 | c1csc(C2(N3CCCCC3)CCCCC2)c1 | -0.931
15 | COc1ccc2c3c1O[C@H]1[C@@H](O)C=C[C@H]4[C@@H](C2)NCC[C@@]341 | -0.689
16 | NCC[C@H](O)C(=O)N[C@@H]1C[C@H](N)[C@@H](O[C@H]2O[C@H](CN)[C@@H](O)[C@H](O)[C@H]2N)[C@H](O[C@@H]2O[C@H](CO)[C@@H](O)[C@H]2O)[C@H]1O | -1.3
17 | CC(C)NC(C)Cc1ccc(I)cc1 (stereo not given) | -3.06
18 | C[C@@H](Cc1ccccc1)N(C)C | -2.61
19 | CCCC(C)(COC(N)=O)COC(=O)NC1CC1 (stereo not given) | -2.91
20 | COC(COC(N)=O)C1=C(N2CC2)C(=O)C(C)=C(N2CC2)C1=O (stereo not given) | -20.2

Row | Compound | max activation [%]
21 | CC[C@H]1[C@@H]2C[C@H]3[C@@H]4N(C)c5ccccc5[C@]45C[C@@H](C2[C@H]5O)N3[C@@H]1O (stereo not given in full) | 0.0648
22 | CC(=O)OC1CN2CCC1CC2 (stereo not given) | -0.436
23 | S=C(S)N1CCNCC1 | -2.4
24 | CN(C)CCCCCCN(C)C (tested in a mixture with another compound) | -5.32
25 | CC(C)[C@@]1(NC(=O)[C@@H]2C[C@@H]3c4cccc5[nH]cc(c45)C[C@H]3N(C)C2)O[C@@]2(O)[C@@H]3CCCN3C(=O)[C@H](Cc3ccccc3)N2C1=O | -8.17
26 | CNC(=O)Oc1ccccc1C(=O)Nc1ccccc1 | -3.26
27 | C[N+]1(C)[C@@H]2CC[C@H]1CC(OC(=O)c1c[nH]c3ccccc13)C2 (stereo not given in full) | -3.92
28 | C=C[C@H]1CN2CC[C@H]1C[C@@H]2[C@@H](O)c1ccnc2ccccc12 | -2.95
29 | CC(=O)OCC(=O)[C@H]1CC[C@H]2[C@@H]3CC[C@H]4C[C@H](O)CC[C@]4(C)[C@H]3C(=O)C[C@]12C | -0.613
30 | OC[C@@H](O)[C@H]1O[C@@H]2O[C@@H](C(Cl)(Cl)Cl)O[C@@H]2[C@H]1O | -2
31 | C=CCN1CC[C@]23c4c5ccc(O)c4O[C@H]2[C@@H](O)C=C[C@H]3[C@H]1C5 | -1.77
32 | CC(=O)O[C@H]1CC[C@H]2[C@@H]3CCC4=CC(=O)CCC4=C3C=C[C@]12C | -1.98
33 | C[C@]12C=CC(=O)C=C1CC[C@@H]1[C@@H]2CC[C@]2(C)OC(=O)CC[C@@H]12 | -1.12
34 | C[C@]12CC[C@H](OS(=O)(=O)O)CC1=CC[C@@H]1[C@@H]2CC[C@]2(C)C(=O)CC[C@@H]12 | -3.4
35 | CN(C)[C@H](Cc1ccccc1)c1ccccc1 | 0.224
36 | CC[N+](C)(CC)CCOC(=O)C(O)(c1ccccc1)c1ccccc1 | -2.16
37 | C[C@]12CC[C@H]3[C@@H](CCC4=C(O)C(=O)CC[C@@H]43)[C@@H]1CC[C@@H]2OC(=O)CCC1CCCC1 | -2.22
38 | O=C1C=C2C=C[C@@H]3C[C@@]2(O1)[C@H]1CCCCN31 | -20.5
39 | CCCCCN(C)CCC(O)(P(=O)(O)O)P(=O)(O)O | -1.96
40 | CC(N)Cc1ccc(O)cc1 (stereo not given) | -0.925

Source: PubChem BioAssay (Tox21)
